PKM2 activator = PKM2 (human) enzyme activation | P14618 | purified PKM2, Kinase-Glo ATP luminescence, activation; response scale: 0% is enzyme alone, no compound | Potency, µM (top dose mostly 57.5 µM), for inactives: at the top dose activation, actives largely listed as activators | actives 0.34% (n = 260,000) | AID 1631; further: potency means the concentration at half of the fitted maximal effect; on the % scale 0 is the no-effect control and ±100 the full control effect; nearly all actives have a fitted effect of over 55% in size
Target sequence (P14618 whole entry, looked up): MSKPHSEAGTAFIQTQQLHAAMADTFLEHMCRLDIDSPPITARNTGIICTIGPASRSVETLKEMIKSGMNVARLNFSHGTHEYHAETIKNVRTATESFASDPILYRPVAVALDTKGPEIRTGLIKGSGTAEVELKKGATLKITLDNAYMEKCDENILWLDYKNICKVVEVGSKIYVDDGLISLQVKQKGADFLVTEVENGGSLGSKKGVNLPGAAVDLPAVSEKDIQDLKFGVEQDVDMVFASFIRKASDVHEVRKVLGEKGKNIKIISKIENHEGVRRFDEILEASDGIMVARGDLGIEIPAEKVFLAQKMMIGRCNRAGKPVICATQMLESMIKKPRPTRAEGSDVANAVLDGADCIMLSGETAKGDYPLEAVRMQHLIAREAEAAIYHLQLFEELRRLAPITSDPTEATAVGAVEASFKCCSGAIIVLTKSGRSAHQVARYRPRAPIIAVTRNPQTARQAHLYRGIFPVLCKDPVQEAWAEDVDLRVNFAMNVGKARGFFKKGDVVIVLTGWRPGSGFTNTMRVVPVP
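Kinase-Glo luminescence reports ATP generated from ADP (0.1 mM) and PEP (0.5 mM) by purified hPK-M2 after 1 h at room temperature, pH 7.2 imidazole buffer; intermediate enzyme activity allows detecting inhibitors and activators.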
Apoferritin bind = binds horse apoferritin like a general anesthetic | apoferritin/1-aminoanthracene competitive binding, fluorescence | Potency, µM (top dose mostly 77.5 µM), inactives show at the top dose activity change, negative = displacement, most hits filed as inhibitors | actives 0.074% (n = 350,000) | AID 485281; further: potency means the concentration at half of the fitted maximal effect; on the % scale 0 is the no-effect control and ±100 the full control effect; nearly all actives have a fitted effect of over 20% in size
Target sequence (P02791 2-175 limits assumed): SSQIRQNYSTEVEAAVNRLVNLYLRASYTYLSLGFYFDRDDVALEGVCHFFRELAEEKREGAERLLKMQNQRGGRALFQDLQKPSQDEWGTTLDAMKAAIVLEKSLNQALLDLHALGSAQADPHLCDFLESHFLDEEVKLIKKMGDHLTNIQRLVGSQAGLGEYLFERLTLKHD
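Horse-spleen apoferritin (10 uM) in 50% saturated 1-aminoanthracene in PBS was incubated 10 min at room temperature with compound. Fluorescence (ex 380, em 535 nm) was normalized to free and bound 1-AMA, with concentration-response fitted by a four-parameter Hill equation.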
BRCA1 expr act = increases BRCA1 expression; MCF7-BRCA1-FFLuc reporter, luminescence, 48 h; response scale: scaled: vehicle 0%, 10 µM genistein 100%; Potency, µM (titrated, usually from 46.1 µM), without a hit: at the top dose activation, most hits filed as activators; actives 1.1% (n = 380,000); AID 624202; further: potency means the concentration at half of the fitted maximal effect; nearly all actives have a fitted effect of over 80% in size
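Quantitative HTS in MCF7 cells stably reporting BRCA1 expression via firefly luciferase. Compound treatment lasts 48 h at 37 °C in phenol-red free MEM. Activation is expressed relative to genistein at 10 microM and DMSO.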
IL-2 act = activators of IL-2; IL-2 activation reporter assay, cell-based qHTS; stimulated with anti-CD3/CD4/CD28 beads; in transgenic mouse T cells; activation, % (series mostly up to about 46 µM); actives 0.065% (n = 360,000); AID 652025; in the data active means activation above about 50%; inconclusive means mostly about 30% to 49%; further: 0% is about no effect
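Unstimulated transgenic mouse T cells preincubated 60 min with compound, then stimulated with anti-CD3/anti-CD4-coated beads plus anti-CD28 for 18 h at 37 degrees C. IL-2 response read as EGFP and DsRed fluorescence by plate cytometry.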
a7 integrin act = activates integrin-mediated alleviation for muscular dystrophy; alpha7betagal myoblasts, beta-gal FDG fluorescence, 48 h; Potency, µM (titrated, usually from 38.3 µM), inactives show at the highest dose activation, usual class: activators; actives 0.064% (n = 350,000); AID 624291;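 further: potency means the concentration at half of the fitted maximal effect; 100% = response of the positive control SU9516; nearly all actives have a fitted effect of over 60% in size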
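Alpha7betagal+/- myoblasts (passage 13) were plated 16-24 hr, then exposed to compounds (1:260 dilution of DMSO stock) for 48 hours at 37C. After MPER lysis, β-galactosidase reporter activity was read as FDG fluorescence (ex 480/em 540) after 30 minutes.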
An asterisk follows results filed as active; ? = inconclusive; · = not tested or not shown; [ ] = another dose, or the depositor's remark. An excerpt weighted towards active compounds, which were near 1.3% of everything screened. Unless noted, the call rests on the fitted dose curve; in most records, active means well fitted curve in the direction sought with a large enough effect; inconclusive means small, poorly fitted or top-dose-only effect, or another doubt; inactive means no such curve, though single readings can be large; an effect the other way counts as inactive or inconclusive.

SMILES | PKM2 activator | Apoferritin bind | BRCA1 expr act | IL-2 act | a7 integrin act
CCc1cccc(C)c1Nc1c(-c2ccc(SC)cc2)nc2sccn12 | · | -3% | · | · | ·
COc1ccc(N2CCN(CCCNC(=O)c3ccc4nc(Cc5ccccc5)oc4c3)CC2)cc1 | · | -5% | · | · | ·
O=c1c2sccc2nc(SCc2cc(=O)n3cc(Br)ccc3n2)n1Cc1ccccn1 | 7.9µM* | -19% | 6.3µM* | 3 | -18%
O=[N+]([O-])c1ccc(/C=C/c2ccnc3ccccc23)c([N+](=O)[O-])c1 | · | · | -25% | · | ·
Cc1nn(C)c(Cl)c1S(=O)(=O)N(Cc1ccco1)c1ncnc2nc[nH]c12 | · | · | 8% | · | ·
Cc1cc(SCc2ccccc2F)nc(=O)[nH]1 | 16µM* | -13% | -2% | 0 | 10%
O=C(/C=C/c1ccc(O)c(O)c1)c1ccc(O[C@@H]2O[C@H](CO)[C@@H](O)[C@H](O)[C@H]2O)c(O)c1O | · | -6% | · | · | ·
Cc1occc1-c1nnc(SCC(=O)N2CCOCC2)n1Cc1ccco1 | 25µM* | -7% | -15% | -2 | -2%
COC(=O)c1c(N2C(=O)CC(Sc3ccccc3C(=O)O)C2=O)sc2c1CCCC2 (stereo not given) | 7.9µM* | -15% | -7% | -2 | ?
COc1cc(NCc2ccc3nc(N)nc(N)c3c2C)cc(OC)c1OC | · | -15% | · | · | ·
COCCSc1nnc(NC(=O)C(C)(C)C)s1 | 1% | -10% | 5.6µM* | 1 | 1%
COc1ccc(-n2c(C)c(C(C)=O)c3cc(OC(C)=O)ccc32)cc1 | 8% | -6% | 1% | 2 | 10µM*
Cc1ccc(CNC(=S)NC2CCCCC2)cc1 | -2% | ? | 1% | -3 | ?
CCc1cc(C(=O)OC)c(NC(=O)CC2Nc3cc(C)c(C)cc3NC2=O)s1 (stereo not given) | -2% | 9% | 2% | ? | 12%
CCOc1ccc(-c2ccc(SCC(=O)Nc3nnc(CC)s3)nn2)cc1 | -1% | -1% | ? | 0 | 15%
O=C(O)c1cnn(-c2nc(-c3ccc(Br)cc3)cs2)c1C(F)(F)F | · | -1% | 5µM* | 0 | -14%
O.O.[Mn].[Mn].[Mn].[OH-].[OH-] | · | 12% | · | · | ·
CCc1ccc(CNc2ccc3c(c2)ncn3CC)cc1 | · | -15% | 6.3µM* | -5 | 0%
Cc1ccc(NC(=O)Nc2ccc3c(c2)OCO3)c(OC(F)F)c1 | 1% | -8% | 2.5µM* | -1 | 44%
Cc1cc(-c2nnc(SCC(=O)Nc3nccs3)o2)no1 | 16µM* | -1% | 65% | -1 | 0%
O=[N+]([O-])c1ccc2nc(SCc3cn4ccccc4n3)[nH]c2c1 | 5% | -12% | -7% | 0 | -15%
COCCSc1ccccc1C(=O)Nc1cc(C)cc(C)c1 | ? | -12% | -21% | -1 | 4.5µM*
Nc1c2c3c(sc2nc(=O)n1N)CCCC3 | 1% | -5% | -12% | 0 | 8%
CC(C)NC(=O)CN1CCN(C(=O)CCl)CC1 | -2% | 1% | -15% | -3 | 7.1µM*
CCOc1ccc(/C=c2\sc3nc(-c4ccco4)nn3c2=O)cc1OCC | -5% | 17% | 4% | -2 | 5%
SMILES | PKM2 activator | Apoferritin bind | BRCA1 expr act | IL-2 act | a7 integrin act
CC(=O)c1ccc(NCCC(=O)c2ccccc2)cc1 | -2% | -4% | 11µM* | -2 | 18%
C/C(=C\C(=O)c1ccccc1)Nc1ccc2c(c1)OCO2 | -11% | -16% | 7.9µM* | 0 | 14%
Cc1cc(C2=CC(C)(c3cc(C)oc3C)Nc3nc(C(F)(F)F)nn32)c(C)o1 (stereo not given) | 22µM* | ? | · | · | ·
Cc1cc(=O)n2c3c(sc2n1)C(=O)N(Cc1ccccc1)C3=O | 28µM* | -13% | · | · | ·
CCCc1noc(-c2cccc([N+](=O)[O-])c2)n1 | -6% | -12% | -5% | -1 | -6%
COc1ccc(NC(=O)CSc2nc(C)c3c(c2C#N)CCCC3)cc1 | -1% | -14% | 1% | -2 | 33%
O=C(/C=C/c1ccccc1)Nc1ccc(Br)cn1 | 5% | 0% | 1.4µM* | 0 | -37%
O=C(C[n+]1cc(-c2ccc(F)cc2)n2c1CCC2)c1cccs1 | -2% | -12% | 2µM* | -1 | 0%
Cc1nc(Oc2ccccc2C)c2oc3ccccc3c2n1 | · | -14% | · | · | ·
COc1ccc(C(=O)Nc2ccc(Nc3ccccc3)cc2)cc1Br | · | · | 14% | -1 | 0%
COC(=O)C1CCN(CC(=O)Nc2ccc3c(c2)OCCO3)CC1 | · | · | 36% | 0 | 23%
c1cncc(-c2nnc(-c3cccs3)o2)c1 | -1% | -10% | 14µM* | 0 | 7%
C=CCn1c(C)c(/C=C/c2cc[n+](C)cc2)c2ccccc21 | -4% | -10% | -49% | 122* | -77%
CCC(=O)c1ccc(OCC(=O)OCC(=O)NC2CCCCCCC2)cc1 | -6% | 5.6µM* | 24% | -2 | -16%
CCOc1ccc(N(CC(=O)Nc2ccc(C)cc2)S(C)(=O)=O)cc1 | 0%[11.5 µM] | -9% | 8.9µM* | 0 | -11%
Cc1ccc2nc(-c3ccc(C)c(NC(=O)COc4ccc(Cl)cc4)c3)oc2c1 | · | · | 8% | · | ·
CNc1ccc(C(=O)Oc2cc(O/N=[N+](\[O-])N(C)C)c([N+](=O)[O-])cc2[N+](=O)[O-])cc1 | · | -22% | · | · | ·
O=C(NCc1ccc(/C=c2\sc3n(c2=O)CCN=3)o1)C(=O)Nc1ccccc1 | 20µM* | -14% | · | · | ·
COc1ccc(C(=O)NCCc2c[nH]c3ccccc23)cc1 | -13% | -4% | 5.6µM* | -3 | 30%
Cc1cc(C)n(-c2nc(C)c(C)c(=O)n2CC(=O)Nc2ccc(OC(F)(F)F)cc2)n1 | · | 1% | · | · | ·
O=C(Nc1nnc(Cc2ccccc2)s1)c1ccco1 | -6% | -21% | 13µM* | 4 | -5%
CC(=O)c1ccc(NC(=O)C2(c3ccccc3)CC2(Cl)Cl)cc1 (stereo not given) | -3% | -21% | 10µM* | 0 | 6%
CNc1cccc(-c2ccc(C(C)=O)s2)n1 | · | · | 6.3µM* | 1 | ·
O=C(COc1ccccc1C(=O)OCC(=O)Nc1cccc2ccccc12)Nc1ccc(Br)cc1 | · | · | 1% | · | ·
Cc1occc1-c1nnc(SCC(=O)Nc2nc(C(C)(C)C)cs2)o1 | -5% | -24% | 36% | -2 | -30%
N#CCC(=O)N/N=C\c1ccccc1OC/C=C/c1ccccc1 | -7% | -12% | 2.5µM* | -1 | -30%
COc1ccc(-c2nn(-c3cccc([N+](=O)[O-])c3)c3c2cnc2cc4c(cc23)OCO4)cc1 | · | 13% | · | · | ·
CS(=O)(=O)Nc1ccc(C2=NN(C(=O)c3ccco3)C(c3ccccc3)C2)cc1 (stereo not given) | 14µM* | -7% | -34% | -1 | -20%
O=C(O)CC(CC(=O)Nc1ccc(-n2ccc(C(F)(F)F)n2)cc1)c1ccccc1 (stereo not given) | 0% | -3% | 2% | 0 | -5%
